Shiga inhibitor – inhibitors of Shiga toxin in Vero cells; Vero cells, Shiga toxin protein synthesis inhibition reporter; inhibition, % at 38.7 µM; 290,000 tested, 9.2% active; in the data active = inhibition mostly above about 28%, no sharp cut-off; inactive = mostly below about 43%; note: 0% is about no effect
Giardia FBPA inh – blocks Giardia fructose-bisphosphate aldolase activity; A8B2U2; purified Giardia FBPA; Potency, µM (doses to about 59.6 µM), for the others: at the highest dose activity, negative = inhibition, hits mostly inhibitors; 290,000 tested, 0.71% active; AID 2451; note: potency is the fitted concentration of half-maximal effect; % is set by controls: 0 for no effect and ±100 for the full control effect; nearly all actives have a fitted effect of over 55% in size
Target sequence (A8B2U2 whole entry, looked up): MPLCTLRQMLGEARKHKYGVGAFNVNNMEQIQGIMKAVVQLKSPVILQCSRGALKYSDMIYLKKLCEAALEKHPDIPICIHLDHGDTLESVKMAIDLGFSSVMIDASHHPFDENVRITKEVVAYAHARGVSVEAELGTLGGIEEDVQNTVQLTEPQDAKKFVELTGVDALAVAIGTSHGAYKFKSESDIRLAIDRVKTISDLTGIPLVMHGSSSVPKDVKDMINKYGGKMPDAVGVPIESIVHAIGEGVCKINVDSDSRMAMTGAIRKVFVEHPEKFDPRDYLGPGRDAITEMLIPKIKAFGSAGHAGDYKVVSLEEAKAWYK
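40 nM FBPA preincubated 10 min at RT with compound (up to 57.5 uM final), then substrate plus GAPDH/TPI/NAD/arsenate coupling and diaphorase/resazurin added. Fluorescence read after 20 min at RT, 525/598 nm.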
Tb PYK inh – T. brucei pyruvate kinase inhibition; Q57TT1; TbPYK enzyme, Kinase-Glo Plus ATP luminescence, 45 min; Potency, µM (doses to about 76.8 µM), inactives show at the top dose activity, negative = inhibition, usual class: inhibitors; 410,000 tested, 0.12% active; AID 624173; note: potency is the fitted concentration of half-maximal effect; % is set by controls: 0 for no effect and ±100 for the full control effect; nearly all actives have a fitted effect of over 50% in size
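Quantitative HTS: titrated library compounds versus trypanosomal pyruvate kinase in TEA buffer (pH 7.2) containing KCl, MgCl2, BSA and Tween-20. Reactions were initiated with ADP, 130 uM final. Kinase-Glo Plus luminescence was read after 45 min at RT.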
LmPK inhibitor – inhibitors of Leishmania mexicana pyruvate kinase; 290,000 tested, 0.37% active; Q27686; Potency, µM (series often up to 57.5 µM), inactives show at the top dose activity change, negative = inhibition, actives largely listed as inhibitors; purified LmPK, Kinase-Glo ATP luminescence, 1 h; note: potency is the fitted concentration of half-maximal effect; % is set by controls: 0 for no effect and ±100 for the full control effect
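Pyruvate kinase activity monitored as ATP production (luciferase luminescence). Conditions: 0.1 nM enzyme, 0.5 mM PEP, 0.1 mM ADP, 1 h, RT; normalized against uninhibited and no-enzyme wells.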
RE007 growth inh – less growth of the S. pombe RE007 Vpr strain; 360,000 tested, 0.21% active; Potency, µM (series often up to 92.2 µM), for inactives: at the top dose activity change, negative = less growth, usual class: inhibitors; S. pombe RE007 Vpr strain, BacTiter-Glo ATP luminescence, 24 h; AID 651644; active = well fitted falling curve with a large enough effect; inconclusive = small, poorly fitted or top-dose-only effect; inactive = no such curve, though single readings can be large or run the other way; note: potency is the fitted concentration of half-maximal effect; % is set by controls: 0 for no effect and ±100 for the full control effect; nearly all actives have a fitted effect of over 50% in size
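Fission yeast strain RE007, carrying one chromosomally integrated HIV-1 vpr copy, was seeded at OD 0.01 in PMG+AL medium with 23 nL pinned compound. After 24 h at 30 °C and 99% humidity, viability was read by BacTiter-Glo luminescence.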
Cycloheximide cs – affects cycloheximide protein synthesis inhibition readout, counter-screen; cell reporter, cycloheximide protein synthesis inhibition counterscreen; max response, %; 300,000 tested, 12% active; AID 2314; in the data active = max response mostly above about 13%, no sharp cut-off; inactive = mostly below about 14%; note: read at 38.3 µM for the half of the compounds with a filed dose; 0% is about no effect
* hit, by the source's call; u = inconclusive; x = no result given; + = active, no number; [ ] = remark or other dose. This is one part of a sample in which hits are shown more often than they occur. Unless noted, calls come from the whole dose curve; as a rule, active = well fitted curve in the direction sought with a large enough effect; inconclusive = small, poorly fitted or top-dose-only effect, or another doubt; inactive = no such curve, though single readings can be large; an effect the other way counts as inactive or inconclusive.

SMILES | Shiga inhibitor | Giardia FBPA inh | Tb PYK inh | LmPK inhibitor | RE007 growth inh | Cycloheximide cs
CCOc1ccc(C2C(=O)N(C3CCCCC3)CC(=O)N2Cc2ccccc2OC)cc1OC (stereo not given) | x | x | 1% | x | x | x
CC(=O)c1ccc(N2CCN(S(=O)(=O)c3cc4[nH]c(=O)c(=O)[nH]c4cc3C)CC2)cc1 | 24* | -16% | -2% | -7% | 16% | 19*
CC1(C)CC(=O)C2=C(C1)OC(N)=C(C#N)C2c1cn(-c2ccccc2)nc1-c1ccccc1 (stereo not given) | -3 | -4% | 8% | 0% | 6% | 18*
COc1ccccc1Nc1nnc(SCC(=O)c2c(N)n(C3CC3)c(=O)[nH]c2=O)s1 | x | x | 3% | x | 4% | x
O=C(Cc1cccs1)NCc1ccc2c(c1)OCO2 | 53* | 4% | -2% | -5% | 7% | 17*
CC(C)c1ccc(NC(=O)CSc2n[nH]c(=O)n2-c2cccnc2)cc1 | -11 | x | 1% | -10% | 1% | -2
O=C(CSc1ncccn1)N/N=C/c1ccc2c(c1)OCO2 | 25 | 8% | 0% | -1% | -1% | 34*
COCCNC(=O)CCc1c(C)n(C)c2cc(-c3cc(OC)c(OC)c(OC)c3)nn2c1=O | x | x | 2% | x | x | x
CC1CC[C@]2(CO)CC[C@]3(C)C(=CCC4[C@@]5(C)CCC(O)C(C)(C)C5CC[C@@]43C)C2C1C (stereo not given in full) | x | -25% | x | x | x | x
O=C(Nc1cc2c(cc1Br)OCCO2)c1ccco1 | + | -1% | -21% | -9% | -21% | 40*
Cc1cc(=O)[nH]c(N/N=C/c2sccc2C)n1 | 81* | 8% | 2% | u | 8% | 47*
C/C(=N\NC(=O)c1csc(C)c1C)c1ccc(C)s1 | 38* | -8% | -10% | -3% | 1% | 38*
NNc1nc(-c2ccccc2Cl)nc2ccccc12 | x | -26% | 2% | 13% | -12% | 9
O=c1[nH]c(SCCOc2ccccc2F)nc2ccccc12 | 61* | 0% | -20% | 0% | -11% | 33*
CCOc1ncccc1-c1nc(-c2cccs2)no1 | 60* | 12% | 1% | 4% | -16% | 50*
CC(C)N1CCCC(CNC(=O)CCc2nnc(CCCCc3ccccc3)o2)C1 (stereo not given) | -7 | 0% | 3% | 4% | -12% | 2
CCOCC(O)COc1ccc(NC(=O)CC[S+](C)C)cc1 (stereo not given) | x | x | -5% | x | x | x
Cc1c(N=CC=Nc2c(C)n(C)n(-c3ccccc3)c2=O)c(=O)n(-c2ccccc2)n1C | -4 | 2% | x | -1% | x | -2
CSc1cccc(NC(=O)Nc2ccccc2)c1 | 95 | 0% | 1% | 5% | 2% | 34*
CCn1c(SCC(=O)c2ccccc2)nnc1-c1cccnc1 | 46 | -6% | 4% | -2% | -3% | 44*
COc1ccc(-c2cn3nc(N4CCCC(C(=O)Nc5ccccc5OC)C4)sc3n2)cc1 (stereo not given) | x | x | 4%[15.4 µM] | x | x | x
Clc1ccccc1OCCn1nnc2ccccc21 | 63* | 5% | -7% | -1% | 0% | 45*
CCn1c(SCC(=O)c2ccc(C)cc2)nnc1-c1ccncc1 | 17 | -7% | 0% | 1% | 0% | 17
C=C(C)Cn1c(SCC(=O)Nc2cc(C)ccc2C)nc2sc3c(c2c1=O)CCCC3 | x | x | 1% | x | x | x
COc1ccc(NC(=O)CSc2nccn2Cc2ccco2)cc1OC | 36* | x | -4% | 1% | -11% | 27*
SMILES | Shiga inhibitor | Giardia FBPA inh | Tb PYK inh | LmPK inhibitor | RE007 growth inh | Cycloheximide cs
CC(C)C(=O)N1CCC(Cc2ccccc2)CC1 | -10 | 15% | -1% | -1% | 16% | -3
CCOc1ccc(CNC(=O)c2ccc(NC(=O)N3CCSc4ncccc43)cc2)cc1OC | x | x | -8%[15.4 µM] | x | x | x
COC(=O)c1ccc(OCCCCN(C)Cc2ccccc2)cc1 | x | u | 34% | -1% | -23% | -3
CCC(C)n1c(/C=C/c2ccccc2)nc2ccccc21 (stereo not given) | 13 | -10% | 22% | 1% | -26% | 25*
NC(=O)c1c(NC(=O)C2CCCO2)sc2c1CCCC2 (stereo not given) | 56* | -11% | -5% | 0% | 1% | 38*
Cc1ccc(C(=O)N/N=C\c2ccc3c(c2)OCO3)cn1 | 28 | 6% | -14% | 0% | -19% | 17
COc1cc(CNc2ccc(N3CCCC3)cc2)ccc1OCc1ccccc1 | 55* | u | u | -9% | u | 42*
Cc1ccnc(SCC(=O)c2cc3ccccc3o2)n1 | 25 | -15% | 6% | 1% | 19% | 13*
COc1ccccc1/C=C/C(=O)Nc1ccc2c(c1)OCCO2 | 99* | -24% | 4% | -5% | -2% | 56*
O=C(c1ccccc1)c1cnc(-c2ccccc2)s1 | 47 | 3% | 1% | -1% | -11% | 9
COC(=O)c1cccc(-n2sc3ccccc3c2=O)c1 | x | x | 6.3µM* | x | u | x
Cc1ccc(CN(Cc2ccco2)C(=O)c2ccccc2Br)o1 | x | x | 1% | x | x | x
Cc1ccc(C(=O)Nc2nc(=O)n(C)s2)cc1 | 73* | -24% | -5% | -18% | -14% | 36*
C/C(=N/NC(=O)CNC(=O)CCc1ccccc1)c1ccc(Cl)cc1 | 20 | 3% | -5% | 0% | -3% | 7.1*
O=C(O)/C=C/C(=O)Nc1cccnc1 | -10 | -3% | -2% | 1% | 0% | -1
Cc1ccc(S(=O)(=O)/N=C(/NNC(=O)c2cccc(Cl)c2)c2ccccc2)cc1 | 99* | -10% | -2% | 8% | u | 33*
COC(=O)CN1C(=O)CSc2ccc(S(=O)(=O)Nc3ccc(C)c(Cl)c3)cc21 | x | x | -4% | x | x | x
Cc1cccc(C)c1OCc1cc(C(=O)N2CCC[C@H]2C(N)=O)no1 | 25 | x | 3% | -9% | 13% | 14
Cc1ccc(NC(=O)c2ccc(S(=O)(=O)NCc3cccnc3)cc2)cc1C | 41 | 6% | -11% | -10% | 5% | 8
CCOc1ccc(OCc2ccc(C(=O)NC(C)(C)C)o2)cc1 | 37* | 5% | 0% | -8% | 2% | 12
Cc1ccc(C2=NN=C(NC(=O)C(F)(F)F)SC2)cc1 | 111* | 1% | -18% | -7% | 64% | 27*
Cc1cc(C)n(C(N)=NC(=O)c2ccc([N+](=O)[O-])cc2)n1 | 40* | 5% | 3% | 12% | x | 28*
c1ccc(OCCSc2nnc3sc4ccccc4n23)cc1 | 45* | 18µM* | -9% | -24% | -5% | 16
O=C(Nc1ccc(NC(=O)C2CC2)cc1)c1cccs1 | 67* | -16% | -5% | -2% | -4% | 43*
